Compound activity: PubChem BioAssay, National Center for Advancing Translational Sciences (NCATS)
Shown are actives, neighbours in structure and some others; about 19% of the full set was active somewhere.
Pf growth 48h – inhibits P. falciparum growth in the first generation, 48 h. P. falciparum luciferase growth in erythrocytes, 48 h. Potency, µM (top dose mostly 28.7 µM), without a hit: at the top dose activity change, negative = inhibition, actives largely listed as inhibitors. 5.9% of 310,000 active; note: potency is the fitted concentration of half-maximal effect; % is set by controls: 0 for no effect and ±100 for the full control effect
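Parasite viability was followed by luminescence of a genomically integrated firefly luciferase. Cultures held 0.1% parasitemia at 2% hematocrit (final), incubated under 5% CO2 at 37 C.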
Shiga inhibitor – Shiga toxin inhibition | Vero cells, Shiga toxin protein synthesis inhibition reporter | inhibition, % at 38.7 µM | 9.2% of 290,000 active | AID 2315; in the data active = inhibition mostly above about 28%, no sharp cut-off; inactive = mostly below about 43%; note: 0% is about no effect
Pf growth 96h – inhibits malaria parasite growth, 96 h. P. falciparum luciferase reporter growth, 96 h. Potency, µM (series often up to 28.7 µM), for the others: top-dose activity change, negative = inhibition, usual class: inhibitors. 6.9% of 320,000 active; note: potency is the fitted concentration of half-maximal effect; % is set by controls: 0 for no effect and ±100 for the full control effect
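Two parasite generations (96 h, 37 C, 5% CO2) of compound exposure in infected erythrocytes (0.05% parasitemia, 2% hematocrit). Luciferase-reporter P. falciparum; decreased luminescence indicates inhibited growth, aimed at apicoplast-acting delayed death.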
SARS PLpro yeast – inhibitors of SARS-CoV papain-like protease in yeast | 0.19% of 330,000 active | Potency, µM (top dose mostly 32.9 µM), for inactives: at the highest dose activity, positive = growth rescue, actives largely listed as activators | S. cerevisiae expressing SARS-CoV PLpro, growth rescue; calls by dose curve; note: potency is the fitted concentration of half-maximal effect; 0% is about no effect; nearly all actives have a fitted effect of over 55% in size
AMA1-RON2 inh – inhibitors of Plasmodium falciparum AMA1-RON2 interaction; AlphaScreen AMA1-biotinylated RON2 peptide binding; Potency, µM (series often up to 58.2 µM), for inactives: top-dose activity change, negative = inhibition, hits mostly inhibitors; 0.2% of 360,000 active;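 note: potency is the fitted concentration of half-maximal effect; 0% = vehicle wells and -100% = peptide control; nearly all actives have a fitted effect of over 45% in size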
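AMA1 (3D7) with his tag at 25 nM final met compounds first, then biotinylated RON2 peptide at 25 nM; detection used donor plus acceptor beads, 10 µg/mL apiece, read by AlphaScreen after 30 min at room temperature.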
Cycloheximide cs – affects cycloheximide protein synthesis inhibition readout, counter-screen; cell reporter, cycloheximide protein synthesis inhibition counterscreen; max response, %; 12% of 300,000 active; AID 2314; in the data active = max response mostly above about 13%, no sharp cut-off; inactive = mostly below about 14%; note: read at 38.3 µM for the half of the compounds with a filed dose; 0% is about no effect
The depositor's hits bear a star; ? = inconclusive; · = not tested or not shown; [ ] = dose if it differs, or a comment. Unless noted, calls come from the whole dose curve; as a rule, active = well fitted curve in the direction sought with a large enough effect; inconclusive = small, poorly fitted or top-dose-only effect, or another doubt; inactive = no such curve, though single readings can be large; an effect the other way counts as inactive or inconclusive.

SMILES | Pf growth 48h | Shiga inhibitor | Pf growth 96h | SARS PLpro yeast | AMA1-RON2 inh | Cycloheximide cs
Cn1ccsc1=NC(=O)c1ccc(S(C)(=O)=O)cc1 | 24% | 37* | 28% | -1% | 1% | 14
CCc1ccc(C2NC(=S)NC3=C2C(=O)CC(C)(C)C3)cc1 (stereo unspecified) | -10% | -10 | 29% | -16% | -3%[2.32 µM] | -1
Cc1cc(NC(=O)c2cccc(C(=O)Nc3cc(C)on3)n2)no1 | 14% | 12 | -20% | 4% | 24% | -6
CCOC(=O)N/N=C/c1cc(OC)c(O)c(OC)c1 | 15% | 6 | -1% | 11% | -1% | -5
Cc1nc2ccc(C(=O)NCc3ccc4c(c3)OCO4)cc2s1 | 22% | 40 | -26% | -4% | 3% | 15
CCn1c(-c2cc(-c3ccccc3OC)nc3ccccc23)n[nH]c1=S | 2.6µM* | -7 | 3.3µM* | -8% | 35% | -6
Cc1nc2c3c(-c4ccccc4)c(-c4ccccc4)oc3ncn2n1 | 34% | -12 | · | ? | · | -3
O=C(COc1ccccc1Cl)NCCCNC(=O)c1cnccn1 | -27% | -23 | 0% | -1% | 5% | -4
Cc1nn(-c2ccccc2Cl)c(Cl)c1/C=N/Nc1cccc(C(=O)O)c1 | 42% | 70* | 101% | -5% | ? | 64*
CCC(C)(C)n1nnnc1C(c1cc2cc(OC)ccc2[nH]c1=O)N1CCc2ccccc21 (stereo unspecified) | 10µM* | -5 | 3% | 6% | ? | -3
Cc1cc(Nc2ccccc2)n(CCO)n1 | 9% | -17 | · | -3% | -4% | -5
Clc1ccc(-c2noc(CN3CCOCC3)n2)cc1 | 402% | 68* | 50% | 0% | -10% | 57*
COc1cccc(N2CCN(C(=S)Nc3ccccc3OC)CC2)c1 | -14% | · | 9.3µM* | 2% | -4% | -2
O=C(NCCOc1ccccc1)C1CCC(=O)N(CCc2ccc(Cl)cc2)C1 (stereo unspecified) | -3% | 33 | ? | 2% | -2% | 19*
Cc1ccc(-c2nc(SC(C)C(=O)N3CCOCC3)n[nH]2)cc1 (stereo unspecified) | -4% | 3 | ? | -1% | -4% | 3
CCOC(=O)C1CCN(c2c(NCc3ccc(C(=O)Nc4ccc(C)cc4)cc3)c(=O)c2=O)CC1 | 4.7µM* | 29 | 4.1µM* | 0% | -7% | 0
COC1OC(CO)C(N=C(C)C)C1O (stereo unspecified) | · | · | · | · | -19% | ·
CCCC1=NN(c2ccc([N+](=O)[O-])cc2)C(=O)/C1=C\N(C)C | 28% | 24 | 17% | 22% | 18% | 11*
O=C(COC(=O)c1ccc(C(F)(F)F)cc1)NC(=O)NC1CCCC1 | 5% | · | ? | 1% | -6% | ·
COc1ccccc1C(=O)N1CCN(S(=O)(=O)c2ccccc2)CC1 | 3% | 22 | 5% | 0% | 5% | -2
Cc1ccc(N(C(=O)Nc2ccccc2)C2=NCCC2)cc1 | -22% | 19 | -17% | 0% | 0% | 17*
CCOC(=O)c1c(NC(=O)COC(=O)/C=C/c2ccccc2)sc(C(=O)NC)c1C | 3% | · | -13% | 4% | 5% | ·
CCN(CC)S(=O)(=O)c1cccc(NN=c2c(=O)c3ccccc3c2=O)c1 | 7% | 2 | -4% | 0% | 13% | 1
CC(C)n1cnnc1SCC(=O)NNC(=O)COc1ccc(Cl)cc1 | 4% | · | -3% | -4% | 89% | ·
Cc1ccc(NC(=O)c2cccs2)cc1NC(=O)c1ccccc1Cl | 4%[0.00184 µM] | 4 | 11% | -3% | -8% | 5
SMILES | Pf growth 48h | Shiga inhibitor | Pf growth 96h | SARS PLpro yeast | AMA1-RON2 inh | Cycloheximide cs
Cc1c(C(=O)N(C)Cc2cccc(F)c2)oc2c(Cl)cccc12 | -1% | -14 | ? | -18% | -11% | -2
COc1ccc(NC(=O)C2CCCN(C)C2)cc1OCC(C)C (stereo unspecified) | -20% | -9 | 18% | -5% | -1% | 0
Cc1ccccc1OCC(=O)Nc1ccccc1N1CCCCC1 | ? | 6 | 10µM* | -17% | 8% | -3
Cc1ccccc1/C=N/NC(=O)CSc1nc2ccccc2o1 | 191% | 93* | 297% | 1% | 0% | 24*
CC1(c2ccc3ccccc3c2)NC(=O)N(CC(=O)Nc2cccc(S(=O)(=O)N3CCOCC3)c2)C1=O (stereo unspecified) | -13% | 18 | ? | -3% | 3% | -3
Oc1ccc(-c2nc3ccc4ccccc4c3c3c2CCC3)cc1O | 15µM* | 13 | 6% | -53% | -6% | 23
CCCCN=C1NN=C(c2ccc3c(c2)OCCO3)CS1 | 35% | 35 | -53% | 1% | 58% | 19
O=C(CCc1ccccc1)Nc1ccc2ccccc2n1 | 114% | 104* | ? | -1% | -6% | 47*
Cc1onc(-c2c(F)cccc2Cl)c1C(=O)Nc1cc2cc([N+](=O)[O-])ccc2oc1=O | · | · | · | · | -14% | ·
O=C1c2ccccc2C(c2nnnn2Cc2ccccc2)N1CCc1c[nH]c2ccccc12 (stereo unspecified) | · | · | · | · | -9% | ·
N#C/C(=C(/O)C(Cl)(Cl)Cl)c1nc2ccccc2[nH]1 | 13% | 18 | 35% | -2% | 57% | 13*
Cc1cc(Nc2cc(Cl)cc(Cl)c2)nc(N)n1 | 1.9µM* | 20 | 2.3µM* | -2% | -6% | 7
Clc1ccc(Cc2nn3c(Cn4nnc5ccccc54)nnc3s2)cc1 | ? | -5 | ? | 1% | 49% | 11
COc1ccc(-c2n[nH]c(C(F)(F)F)c2-c2cc3ccccc3o2)c(O)c1 | 2.1µM* | -11 | 16% | -47% | 58% | -3
Cc1c([N+](=O)[O-])cc(C(=O)Nc2ccc3ncccc3c2)cc1[N+](=O)[O-] | ? | · | 35% | -1% | 13% | -1
COc1cccc(N/C=C/C(=O)c2ccc(C)cc2)c1 | 0% | 63* | 145% | -6% | 14% | 21*
COC(=O)CNC(=O)/C=C/c1ccc(OC)cc1 | 4% | 57* | 140% | 3% | 0% | 27*
CC(C)(C)c1nnc(NC(=O)NS(=O)(=O)c2ccccc2)s1 | 35% | 29 | 52% | 3% | -13% | 23*
CC(=O)N1c2ccc(S(=O)(=O)N3CCC(C(=O)N4CCN(c5ccc(Cl)cc5)CC4)CC3)cc2CC1C (stereo unspecified) | ? | -4 | ? | -8% | -13% | -4
OC[C@H](O)[C@H](O)[C@@H](O)[C@@H](O)[C@@H]1SC(c2ccccc2)=NN1c1ccccc1 | 13µM* | -8 | ? | -1% | 49% | 3
COc1ccc(NC(=O)CCN2C(=O)c3ccccc3C2=O)cc1 | ? | · | 3% | -2% | 0% | -2
